From PubChem BioAssay AID2419 (Southern Research Specialized Biocontainment Screening …, 2010) come the findings set out here.

Measured potencies and affinities stand elsewhere. Unmarked numbers belong to inactive results. The rule behind the calls is not given here.

A short description of the experiment: West Nile virus cytopathic effect inhibition, cell-based (AID 2419). The note with it: West Nile virus-infected cells, stronger effect = higher value; at 200 µM unless noted. A general note: Damage to the host cells serves as the signal in cytopathic effect assays.

Turning to `C=CCN(C(=O)c1ccccc1Cl)c1nc(-c2ccc(OC)cc2)cs1`, the max CPE inhibition was 1.14%.

As to `O=C(CSc1nc2ccc(F)cc2c(=O)n1-c1ccccc1)Nc1ccc2c(c1)CCC2`, the max CPE inhibition is 3.95%.

With `OC1c2cc(Cl)cc(Cl)c2N=C2CCCN21` (centres undefined), the max CPE inhibition was 1.94% [at 0.78 µM]. `COc1ccc(Cn2nc(C)cc2OC(=O)c2ccccc2)cc1`: the max CPE inhibition was 1.5%. In the case of `COc1ccc(Cn2nc(C)cc2OC(=O)c2c(F)cccc2F)cc1`, the max CPE inhibition is 1.63%. Consider `O=C(CSc1nc2cccc(F)c2c(=O)n1-c1ccccc1)Nc1ccc2c(c1)CCC2`, for which the max CPE inhibition is 2.29% [at 25 µM].

Turning to `OC1c2c(F)cccc2N=C2CCCCN21` (centres undefined), the max CPE inhibition was 0.91% [at 0.39 µM].

For `Cc1ccc2nc(SCC(=O)Nc3ccc4c(c3)CCC4)n(-c3ccccc3)c(=O)c2c1`, the max CPE inhibition is 6.42% [at 25 µM]. On to `COc1cccc2c(=O)n(-c3ccccc3)c(SCC(=O)Nc3ccc4c(c3)CCC4)nc12`, for which the max CPE inhibition is 2.38% [at 12.5 µM]. `O=C(CSc1nc2ccccc2c(=O)n1-c1ccc(F)cc1F)Nc1ccc(N2CCOCC2)cc1`: the max CPE inhibition was 1.05% [at 0.39 µM]. Turning to `COc1ccc(Cn2nc(C)cc2OC(=O)c2c(F)ccc(C)c2F)cc1`, the max CPE inhibition was 14%. For `Cc1cccc2c(=O)n(-c3ccccc3)c(SCC(=O)Nc3ccc4c(c3)CCC4)nc12`, the max CPE inhibition was 2.82% [at 25 µM].

As to `OC1c2cc(Br)ccc2N=C2CCCCN21` (centres undefined), the max CPE inhibition is 0.62% [at 3.13 µM].

For `OC1c2cc(I)ccc2N=C2CCCN21` (centres undefined), the max CPE inhibition is 0.77% [at 0.39 µM].
